Laboratory results from PubChem BioAssay.
Results filed as inconclusive are left out. Calls of active or inactive are those of the source.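 The calls were made as follows, unless noted: active = viability at or below 30% in both replicate assays; inconclusive = viability at or below 30% in just one of the two assays; inactive = the rest.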

What was measured:
[1] = HUVEC growth inhibition – cell-based, human, primary screen (AID 575); conditions: HUVEC proliferation, CellTiter-Glo luminescence, 72 h; at 10 µM; stronger effect = lower value;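 also: 100% = median of untreated cell wells with 0.1% DMSO on each plate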
[2] = growth inhibitors of H69AR lung tumor, primary screen, human, duplicate replicates (AID 580;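 active = viability at or under a set limit in both replicates, limit being median viability minus 3 SD, cut at about 48% in these data, passing the limit was not always enough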;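 also: 100% = mean luminescence of untreated wells and 0% = no signal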); conditions: H69AR lung tumor cells viability, ATP luminescence, 72 h; at 10 µM; stronger effect = lower value
[3] = reversal of MRP1-mediated doxorubicin resistance, pilot screen, H69AR cells, doxorubicin co-treatment (AID 601;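 active = viability loss from added drug above about 55%, and viability with drug at most 40%, in both replicates, limit read from the data, passing the limit was not always enough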); conditions: CellTiter-Glo, 72 h, at 10 µM; for differential viability (reversal): stronger effect = higher value
[4] = 384-well plate pilot, post-Golgi transport modulator project, inhibition of yeast transport mutant growth (AID 636; in the data active = inhibition above about 31%); conditions: absorbance 615 nm, about 18 h, stronger effect = higher value
[5] = growth suppression of yeast trafficking mutant, preliminary HTS, modulators of trafficking downstream of Golgi apparatus project, 1536-format plate, OD 615 nm (AID 637; in the data active = inhibition above about 30%); conditions: yeast transport mutant growth, absorbance 615 nm, 18 h; stronger effect = higher value
[6] = OD615 S. cerevisiae growth inhibition, permissive medium, pilot counter-assay, permissive growth control for S. cerevisiae lifespan shortening project (AID 705;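 active = growth inhibition above 25% in both replicates, a cutoff set 3 SD above the mean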); conditions: OD615, 24 h, at 10 µM, stronger effect = higher value
[7] = Restrictive medium S. cerevisiae growth inhibition, OD615, pilot screen of yeast lifespan reduction project, restrictive growth control (AID 706;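 active = growth inhibition above a set limit, 3 SD over mean compound inhibition, in both replicates, cut at about 43% in these data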;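 also: modified DeaD lifespan yeast strain shifted to restrictive glucose medium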); conditions: OD615, 48 h, at 10 µM, stronger effect = higher value
[8] = viability gain of MRP-1-high H69AR cells under doxorubicin, pilot screen, MRP-1 activator project, CellTiter-Glo, duplicate (AID 807;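 active = viability increase at or above a cutoff of the median across tested compounds plus 3 SD, cut at about 8.5% in these data, passing the limit was not always enough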;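 also: compound pretreatment 18-22 h then 72 h combined with doxorubicin; 0% = doxorubicin alone and 100% = vehicle without doxorubicin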); conditions: H69AR viability with doxorubicin, CellTiter-Glo luminescence; at 10 µM; stronger effect = higher value
[9] = growth suppression of beta-catenin knockout HCT116, pilot screen, human colon tumor cells (AID 823;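 active = cell viability at or below a set limit in both duplicate runs, the limit being the all-compound median minus 4 SD, cut at about 23% in these data, passing the limit was not always enough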;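 also: 0% = wells killed by 20 µM Hyamine and 100% = untreated DMSO cell wells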); conditions: CellTiter-Glo, 60 h, at 10 µM, stronger effect = lower value
[10] = growth suppression of PTEN-deleted HCT116, pilot screen, cell-based, HCT116 clonal line, CellTiter-Glo (AID 824;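 active = viability at or below 27.92% in each of two runs, the all-compound median minus 4 SD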;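 also: 0% = 20 µM Hyamine control and 100% = vehicle cell control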); conditions: 60 h, at 10 µM, stronger effect = lower value
[11] = inhibitors of the yeast RAM network, pilot screen, dse1pr::URA3 reporter, 5-FOA selection (AID 869;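 active = inhibition over a set limit, the all-compound mean plus 3 SD, in both replicate runs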;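 also: 0% = DMSO wells with no growth and 100% = 10 µM 1-NA-PP1 with full growth; RAM network block rescues cells from 5-FOA so hits raise OD615 growth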); conditions: S. cerevisiae dse1pr::URA3 5-FOA growth, OD615, 2 d; at 10 µM; stronger effect = higher value; strain carries analog-sensitive mutant Cbk1 kinase
[12] = RAM signaling pathway blockade in yeast – S. cerevisiae, Pdr1DBD-CYC8 efflux-inhibited sensitized strain, primary screen (AID 1298;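 active = RAM network inhibition above 8.4% in each of two replicates, 3 SD over the compound average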;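 also: 0% = DMSO untreated cells without growth and 100% = 10 µM 1-NA-PP1 full growth; higher means more yeast growth rescued from 5-FOA killing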); conditions: S. cerevisiae cbk1-as DSE1-URA3 strain, 5-FOA growth OD615, 2 d; at 50 µM; stronger effect = higher value
[13] = H69AR cells + 2 uM doxorubicin, measured here: viability with 2 uM doxorubicin, stronger effect = lower value
[14] = H69AR cells, compound alone cytotoxicity

| Compound | viability [1] | viability [2] | differential viability (reversal) ([3]; H69AR cells + 2 uM doxorubicin) | viability [3, 13] | viability [3, 14] | inhibition [4] | inhibition [5] | growth inhibition [6] | growth inhibition [7] | viability increase [8] | viability [9] | viability [10] | inhibition [11] | RAM network inhibition [12] |
| --- | --- | --- | --- | --- | --- | --- | --- | --- | --- | --- | --- | --- | --- | --- |
| CC(C(=O)Oc1ccc2c(c1)OCO2)N1C(=O)c2ccccc2C1=O (centres undefined) | 79.5% (inactive) | 84.3% (inactive) | -10.1% (inactive) | 94.4% | 84.3% | -1.69% (inactive) | 1.27% (inactive) | -0.745% (inactive) | 13.1% (inactive) | -1.6% (inactive) | 99.3% (inactive) | 105% (inactive) | 1.38% (inactive) | 0.12% (inactive) |
| CCn1cc(C(=O)NCC2COc3ccccc3O2)c2cc(OC)c(OC)cc2c1=O (centres undefined) | 77.5% (inactive) | 79.3% (inactive) | 0.385% (inactive) | 79% | 79.3% | -6.05% (inactive) | 0.16% (inactive) | -11.4% (inactive) | -33.2% (inactive) | -4.69% (inactive) | 97.9% (inactive) | 86.7% (inactive) | 0.96% (inactive) | 3.33% (inactive) |
| COc1cccc2cc(C(=O)Nc3cccnc3N3CCOCC3)c(=O)oc12 | 101% (inactive) | 94.3% (inactive) | 10.1% (inactive) | 84.2% | 94.3% | -4.03% (inactive) | 3.65% (inactive) | -8.22% (inactive) | -21.8% (inactive) | -3.74% (inactive) | 101% (inactive) | 98.8% (inactive) | 3.31% (inactive) | 1.45% (inactive) |
| O=C(CN1C(=O)NC(Cc2ccccc2)C1=O)Nc1ccccc1 (centres undefined) | 101% (inactive) | 96.7% (inactive) | -0.17% (inactive) | 96.9% | 96.7% | -1.17% (inactive) | -0.63% (inactive) | -11.6% (inactive) | -16.5% (inactive) | 1.83% (inactive) | 97.8% (inactive) | 94.6% (inactive) | 1.85% (inactive) | 0.35% (inactive) |
| CCCCNC(=O)Nc1ccnn1C1CCCCC1 | 96.5% (inactive) | 100% (inactive) | 13% (inactive) | 87.2% | 100% | -3.64% (inactive) | 7.14% (inactive) | -5.58% (inactive) | -15% (inactive) | -1.77% (inactive) | 97.9% (inactive) | 90.7% (inactive) | -0.255% (inactive) | -2.79% (inactive) |
| COc1cccc(N2CCN(c3c4c(nc5ncnn35)CCC4)CC2)c1 | 68.7% (inactive) | 86.9% (inactive) | 10.4% (inactive) | 76.5% | 86.9% | -4.55% (inactive) | 8.73% (inactive) | -0.38% (inactive) | 16.8% (inactive) | -1.17% (inactive) | 77.5% (inactive) | 92.9% (inactive) | 0.465% (inactive) | 4.78% (inactive) |
| COc1cc2[nH]c(=O)n(CCCCCC(=O)NCCCN3CCCC3=O)c(=O)c2cc1OC | 103% (inactive) | 104% (inactive) | 11.6% (inactive) | 92.9% | 104% | -5.39% (inactive) | -0.32% (inactive) | -1.87% (inactive) | -4% (inactive) | 1.13% (inactive) | 103% (inactive) | 104% (inactive) | 1.91% (inactive) | 6.37% (inactive) |
| CC(c1ccco1)N(C(=O)c1ccc(S(=O)(=O)N2CCCCC2)cc1)c1ccccn1 (centres undefined) | 87.5% (inactive) | 86% (inactive) | -8.22% (inactive) | 94.2% | 86% | -4.03% (inactive) | 1.27% (inactive) | -17.7% (inactive) | 2.26% (inactive) | -4.13% (inactive) | 97.4% (inactive) | – | 1.19% (inactive) | 3.18% (inactive) |
| O=c1cc(-c2ccco2)oc2ccc(Cl)cc12 | 111% (inactive) | 98.4% (inactive) | 12.5% (inactive) | 85.9% | 98.4% | -2.6% (inactive) | 4.76% (inactive) | -19.4% (inactive) | -2.54% (inactive) | -2.08% (inactive) | 96.9% (inactive) | 98.2% (inactive) | 0.61% (inactive) | 6.02% (inactive) |
| Cc1ccc(C)c(N2C(=O)CN=C2Nc2ccccc2Cl)c1 | 80.1% (inactive) | 100% (inactive) | 21.3% (inactive) | 78.6% | 100% | -1.95% (inactive) | 2.54% (inactive) | -7.25% (inactive) | -0.67% (inactive) | -0.31% (inactive) | 91.5% (inactive) | 94.4% (inactive) | 0.715% (inactive) | -0.52% (inactive) |
